Assay results reported in the supplement of paper PMC3484114.
± gives the standard deviation.

tested on: OVCAR-3-derived ovarian cancer stem-like cells (spheroids); assay: cell growth relative to untreated control; higher = more growth (less inhibition); conditions: 2.29 µM; 96 h
Procedure, shortened: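 Percent growth was calculated against untreated wells once blanks were subtracted and Grubbs outliers removed. The cells were OVCAR-3 spheroid-derived stem-like cells, trypsinized and plated at 50,000 cells/mL in stem cell medium on ultra-low attachment 96-well plates for a 24 h preincubation. They were then exposed to compounds at 2.29 uM for 96 h at 37°C, 5% CO2, in 4 replicate wells, and viability was measured by TOX8 resazurin fluorescence (ex 560/em 590 nm) after 4 h.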

SMILES | cell growth
CC(=O)SC(SC(C)=O)SC(C)=O | 97.1 ± 26%
CC(=O)c1sc2[n+](c1C)C(=O)/C(=C\c1ccccc1Cl)S2 | 99.4 ± 17%
O=C(CC(=O)C(F)(F)F)c1csc2ccccc12 | 93.5 ± 13%
COC(C(=O)C(O)C(C)O)C1Cc2cc3cc(OC4CC(OC5CC(O)C(O)C(C)O5)C(O)C(C)O4)c(C)c(O)c3c(O)c2C(=O)C1OC1CC(OC2CC(OC3CC(O)C(OC)C(C)O3)C(O)C(C)O2)C(O)C(C)O1 (centres undefined) | 54.3 ± 53%
Nc1ncnc2c1nnn2[C@@H]1O[C@H](CO)[C@@H](O)[C@H]1O | 23.1 ± 4.4%
CC(=O)N=C1N(/C=C2\C(=O)Oc3ccccc3C2=O)C(=O)/C(=C/c2ccccc2Cl)N1C | 122 ± 43%
Clc1ccc(-c2c(C3=NCCCN3)nnn2-c2ccc(Cl)cc2)cc1 | 156 ± 57%
O=S(=O)(O)c1cc(N=Nc2cc(S(=O)(=O)O)c3ccccc3c2O)ccc1/C=C/c1ccc(N=Nc2cc(S(=O)(=O)O)c3ccccc3c2O)cc1S(=O)(=O)O | 110 ± 24%
CCc1cccc(CC)c1NC(=O)C(C#N)C1=C(Cl)C(=O)c2ccccc2C1=O (centres undefined) | 70.3 ± 31%
COC(=O)c1cc(-c2c[nH]cc2C(=O)OCc2ccccc2)cn1S(=O)(=O)c1ccc(C)cc1 | 140 ± 35%
O=c1oc2ccccc2cc1-c1ccc([N+](=O)[O-])cc1 | 38.6 ± 7.1%
Cc1nc2c(o1)C(=O)c1ccccc1C2=Nc1ccccc1 | 123 ± 56%
CN(C)c1ccc(/C=C2\CCc3ccccc3C2=O)cc1Br | 91.4 ± 12%
O=c1c(O)c(-c2ccc(O)c(O)c2)oc2cc(O)ccc12 | 94.3 ± 22%
O=C1C=Cc2ncccc2C1=O | 97.9 ± 16%
O=C1C=CC(=O)c2c(O)c(N3CCN(CCOCCO)CC3)c(Br)c(O)c21 | 18 ± 6.4%
O=C(CC(O)(C(F)(F)F)C(F)(F)Cl)CC(O)(C(F)(F)F)C(F)(F)Cl (centres undefined) | 66.8 ± 21%
O=NN(CCCl)C(=O)NCc1ccc[n+]([O-])c1 | 76.9 ± 13%
COc1ccc2c(NCCCCCCNc3c4ccccc4nc4cc(OC)ccc34)c3ccccc3nc2c1 | 13.9 ± 5.5%
CCOC(C)C(C=NNC(N)=S)=NNC(N)=S (centres undefined) | 23 ± 5.7%

SMILES | cell growth
CCS(=O)(=O)Nc1ccc(Nc2c3ccccc3nc3ccccc23)c(OC)c1 | 32.5 ± 9%
O=Nc1ccc(O)c2ncccc12 | 82 ± 25%
O=C1Cc2c([nH]c3ccc(Br)cc23)-c2ccccc2N1 | 109 ± 9.9%
C=C1C(=O)OC2CC1C(OC(C)=O)C/C(C)=C/CC/C(C)=C\CCC2(C)O (centres undefined) | 48.5 ± 5.5%
CN/N=C(\C)C(CN1CCCCC1)C(C1=C(O)c2ccccc2OC1)c1ccccc1 (centres undefined) | 94.9 ± 41%
Nc1ccc(S(=O)(=O)Nc2cnc3c(Cl)cccc3n2)cc1 | 100 ± 15%
Cc1c(C(=O)C/C(=N/NC(=O)CC#N)C(N)=O)[n+](=O)c2ccccc2n1[O-] | 51.9 ± 10%
Cc1cc(NC(=O)NC(=O)c2ccccc2NC(=O)CN)ccc1Oc1ncc(Br)cn1 | 49.8 ± 9%
Nc1ccc2cc3ccc(N)cc3nc2c1 | 25.8 ± 6.4%
CCN(CC)CCCC(C)Nc1ccnc(/C=C/c2ccc(Cl)cc2)c1 (centres undefined) | 84.6 ± 25%
COC1=C(N)C(=O)c2nc(C)ccc2C1=O | 125 ± 79%
O=S1(=O)OCCOS(=O)(=O)C1Cc1ccccc1 | 93.4 ± 15%
S=C(Nc1ccccc1)N(/N=C/C=C/c1ccccc1)c1nnc(-c2ccccc2)c(-c2ccccc2)n1 | 132 ± 57%
OCc1ccc(-c2ccc(-c3ccc(CO)s3)o2)s1 | 92.2 ± 21%
CCCCS(=N)(=O)CCC(N)C(=O)O (centres undefined) | 86.6 ± 8.1%
CN(C)c1ccc(/C=C/C(=O)c2ccccc2)cc1Br | 114 ± 9.2%
O=C(CC1(O)C(=O)Nc2c(Cl)ccc(Cl)c21)c1ccc(Cl)cc1 (centres undefined) | 142 ± 53%
COC(=O)[C@@H]1[C@H](O)[C@H](C)[C@H](O)[C@H](C)/C=C\C=C(/C)C(=O)Nc2c(C)c(OC(C)=O)c3c(c2O)C(=O)C(C)=C2OCOC(=C23)/C(C)=C/[C@@](C)(O)[C@H](O)[C@@H](C)[C@H]1OC(C)=O | 110 ± 22%
CN1CCN(CCNc2ccc(CO)c3sc4ccccc4c(=O)c23)CC1 | 49.7 ± 14%
